High-throughput results as filed in PubChem BioAssay.
Only some compounds are listed: those with a hit (about 5.9% of all), similar ones and a draw of the others.
ATXN2 expr inh – inhibitors of ATXN2 expression; HEK-293 ATXN2-luciferase reporter, luminescence, 24 h; Potency, µM (titrated, usually from 57 µM), without a hit: top-dose activity change, negative = inhibition, actives largely listed as inhibitors; 360,000 compounds, 0.72% hits; also: % is scaled to controls: 0 for no effect and ±100 for the full control effect; nearly all actives have a fitted effect of over 55% in size
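ATXN2-luciferase reporter cells (luciferase flanked by upstream and downstream ATXN2 gene portions) were treated 24 h at 37 °C with compounds at up to 57 uM. SteadyGlo luminescence gave expression; GF-AFC fluorescence gave viability.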
HepG2 tox – HepG2 cytotoxicity, counter-screen for TGF-b inhibitors. Potency, µM (doses to about 46.1 µM), inactives show top-dose activity change, negative = cytotoxicity, usual class: cytotoxic. AID 588856. HepG2 CAGA-GFP viability, ATP luminescence, 18 h. 410,000 compounds, 0.76% hits
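CellTiter-Glo luminescence gave cytotoxicity after 18 hours at 37 degrees C. The cells were HepG2 CAGA-GFP in 1% FBS DMEM, stimulated with 500 pg/mL TGF-beta after compound addition. %Activity was normalised to no-cell wells (complete cell-killing) and DMSO (no toxicity), and curves were fitted and classified.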
KB-3-1 cytotox – kills parental KB-3-1 adenocarcinoma cells | KB-3-1 viability, CellTiter-Glo ATP luminescence, 72 h | Potency, µM (titrated, usually from 46.1 µM), hits mostly cytotoxic | 400,000 compounds, 1.4% hits; also: % is scaled to controls: 0 for no effect and ±100 for the full control effect; nearly all actives have a fitted effect of over 60% in size
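Here the drug-naive KB-3-1 line serves as comparator for MDR sub-line selectivity; cells received compound titrations, 72 h at 37 °C, then CellTiter-Glo readout.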
S2 tox – reduces viability in counter-screen for ATXN expression inhibitors; AID 651635; S2 cells (HEK-293 line with an ATXN2-luciferase reporter) viability, CellTiter-Fluor protease fluorescence, 24 h; Potency, µM (series often up to 56.7 µM), usual class: cytotoxic; 400,000 compounds, 0.49% hits; also: nearly all actives have a fitted effect of over 40% in size
TGFb inhibitor – inhibitors of TGF-b signaling. Potency, µM (top dose mostly 46.1 µM), for inactives: top-dose activity, negative = inhibition, hits mostly inhibitors. 410,000 compounds, 1.2% hits. HepG2 CAGA-GFP TGF-b/SMAD3 reporter, GFP fluorescence, 18 h; TGF-beta stimulated, 500 pg/mL final; also: % is scaled to controls: 0 for no effect and ±100 for the full control effect; nearly all actives have a fitted effect of over 65% in size
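Per well, imaged GFP fluorescence of HEPG2 CAGA-GFP cells gives the signal; cells get compound, then TGF-beta (500 pg/mL final), 18 h at 37 degrees C; %Activity versus -TGF-beta and +DMSO controls.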
KB-V1 MDR tox – KB-V1 MDR subline cytotoxicity; KB-V1 MDR cells viability, CellTiter-Glo, 72 h; Potency, µM (doses to about 46.1 µM), hits mostly cytotoxic; 400,000 compounds, 3.4% hits; AID 1347076; also: % is scaled to controls: 0 for no effect and ±100 for the full control effect; nearly all actives have a fitted effect of over 60% in size
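KB-V1 cells (P-gp-expressing MDR subline of KB-3-1) in phenol-red-free DMEM with 10% FBS were exposed to library compounds over a concentration series for 72 h at 37 degrees C. Viability read by CellTiter-Glo luminescence; concentration-effect curves fitted after normalization.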
The depositor's hits bear a star; i = inactive; ? = inconclusive; / = no result shown. Calls follow the shape of the dose curve; as a rule, active = well fitted curve in the direction sought with a large enough effect; inconclusive = small, poorly fitted or top-dose-only effect, or another doubt; inactive = no such curve, though single readings can be large; an effect the other way counts as inactive or inconclusive. Potency is read from the fitted curve at half-maximal effect.

SMILES | ATXN2 expr inh | HepG2 tox | KB-3-1 cytotox | S2 tox | TGFb inhibitor | KB-V1 MDR tox
O=c1c(Cl)c(N2CCCCC2)cnn1-c1nc2ccccc2[nH]1 | ? | -41% | ? | i | -1% | ?
Cc1ccc(N(CC(=O)NCCSc2nc3ccccc3s2)S(=O)(=O)c2ccccc2)c(C)c1 | -19% | 15% | ? | ? | ? | 8.2µM*
O=C(Nc1ccc(N2CCN(C(=O)c3cccs3)CC2)cc1)c1ccccc1Cl | -29% | -7% | 16µM* | i | -23% | ?
NC(=O)c1ccc(NC(=O)C#Cc2ccccc2)cc1 | 5% | -32% | 23µM* | ? | ? | i
Cc1ccc(NC2=C/C(=N\S(=O)(=O)c3cccs3)c3ccccc3C2=O)c(C)c1 | ? | 4.5µM* | 6.5µM* | 8.9µM* | 2.5µM* | 5.2µM*
O=C(NC1CCOCC1)c1ccc(-c2cc(-c3cn[nH]c3-c3ccccn3)ccn2)cc1 | -26% | / | / | / | / | /
Cc1ccc(OCC(=O)Nc2ccc3nc(SCC(=O)N4CCOCC4)sc3c2)cc1C | / | -3% | / | / | ? | /
C[N+]1(CC(=O)c2ccc(Oc3ccccc3)cc2)CCOCC1 | / | 3% | i | / | -1% | i
CC(Oc1cccc(Br)c1)C(=O)NNC(=O)c1ccccn1 (stereo not given) | ? | -33% | ? | ? | ? | ?
CCCCNC(=O)Cn1c(=O)cc(C)c2c(C)nn(-c3ccc(CC)cc3)c21 | -10% | -14% | i | i | ? | i
O=C(Nc1ccc(N2CCN(C(=O)c3cccs3)CC2)cc1)c1ccccc1F | -24% | 6% | ? | i | -14% | 7.3µM*
Cc1ccc(-c2noc(-c3c(C)noc3C)n2)cc1 | / | 0.89µM* | i | i | 2% | i
COC(=O)[C@@]12C[C@@H](CC(=O)NCCc3ccccc3OC)C(=O)N(Cc3ccccc3)C1=CCC(C)(C)C2 | / | / | i | / | / | 12µM*
Cc1cccc(OCc2ccc(-c3nc(C#N)c(NCc4cccnc4)o3)o2)c1 | 28µM* | -20% | i | 22µM* | ? | i
CCc1ccc(NC(=O)CSc2nnc(-c3ccc(N)cc3)n2C)cc1 | / | -1% | i | / | 1% | i
CC1CCN(c2nc3ccc(C(=O)NCc4ccc(Cl)cc4)cc3s2)CC1 | 90% | -4% | i | i | -6% | i
CN(C)S(=O)(=O)c1ccc2c(c1)N(CC(=O)Nc1ccc(OC(F)(F)F)cc1)C(=O)CS2 | -12% | -39% | i | i | ? | i
CC1CCc2c(sc(NC(=O)/C=C/c3cccs3)c2C(=O)O)C1 (stereo not given) | 4% | -8% | 18µM* | ? | -7% | i
O=C(c1cccs1)N1CCN(c2cccc(Cl)c2)CC1 | -35% | -30% | i | i | -2% | i
CC1CCN(S(=O)(=O)c2ccc3c(c2)N(CC(=O)NC(C)(C)C)C(=O)CS3)CC1 | 15% | -3% | i | i | -6% | i
COc1ccc(C(=O)N/N=C/c2ccccc2OC(=O)c2ccccc2)cc1 | -33% | -67% | 18µM* | ? | ? | 13µM*
Nc1ccc(-c2nc3ccc(C(=O)O)cc3s2)cc1 | 1.4µM* | -3% | i | i | 13% | i
O=c1[nH]c(SCc2cccc(Cl)c2)nc2c1CCC2 | -4% | -2% | i | i | 9% | i
CC(=O)Nc1ccc(-c2ccnc3c2CC(C)(C(=O)NCCc2ccccc2)O3)cc1 (stereo not given) | 2% | -9% | 26µM* | i | 16% | i
Cc1ccc(S(=O)(=O)N(C(=O)c2ccncc2)c2ccc(OC(=O)c3ccncc3)c3ccccc23)cc1 | 19µM* | -22% | i | ? | 0% | i
SMILES | ATXN2 expr inh | HepG2 tox | KB-3-1 cytotox | S2 tox | TGFb inhibitor | KB-V1 MDR tox
CC(C)S(=O)(=O)c1csc(NC(=O)Nc2cccc([N+](=O)[O-])c2)c1Cl | / | -15% | 23µM* | ? | -16% | ?
C=CC[C@H](CC(=O)N(CCO)Cc1ccccc1)C(=O)N[C@@H](COC(=O)[C@@H](CC=C)Cc1ccc(F)cc1)Cc1c[nH]c2ccccc12 | -23% | -49% | i | 28µM* | ? | i
COc1cc(C2=NOC(C(=O)NCc3ccc(F)cc3)C2)cc(OC)c1OC (stereo not given) | -1% | -9% | 1.5µM* | i | -22% | 1.5µM*
COc1ccc(-c2nnc(SCc3c(C)noc3C)n2N)cc1OC | 4% | 0% | i | i | 0% | 7.3µM*
Cc1cc(C)c2sc(N(CCCN(C)C)C(=O)c3ccc(Br)s3)nc2c1 | 8.9µM* | -78% | i | 11µM* | ? | i
CCOC(=O)[C@]12CCCC=C1N(Cc1cccc3ccccc13)C(=O)[C@H](CC(=O)N1CCN(C(=O)C3CC3)CC1)C2 | -8% | / | i | ? | / | ?
Cn1c(-c2ccc(S(=O)(=O)N3CCCC3)cc2)csc1=Nc1ccc(Cl)c(Cl)c1 | / | -32% | / | / | ? | /
COc1c(O[C@@H]2O[C@H](CO)[C@@H](O)[C@H](O)[C@H]2O)cc2c(c1OC)-c1ccc(SC)c(=O)cc1[C@@H](NC(C)=O)CC2 | / | / | / | i | / | /
C=CC[C@@H](CC(=O)N(CCO)Cc1ccccc1)C(=O)N[C@H](COC(=O)[C@@H](CC=C)CC(=O)OC(C)(C)C)Cc1c[nH]c2ccccc12 | ? | -43% | i | / | 13µM* | i
N#Cc1c(NC(=O)C2CC(c3ccccc3O)=NO2)sc2c1CCC2 (stereo not given) | 7% | -35% | i | i | -31% | 21µM*
Cn1nnnc1Sc1ncnc2scc(-c3cccc4ccccc34)c12 | ? | 2% | 16µM* | ? | ? | i
O=C(Cc1ccccc1F)Nc1ccc(S(=O)(=O)N2CCCCC2)cc1 | -6% | -4% | i | i | -2% | i
CC(C)Oc1ccc(CNC(=O)c2cccc(NC(=O)N3CCSc4ncccc43)c2)cc1 | / | -4% | i | / | 0% | i
COP(=O)(OC)c1nc(-c2cccc3ccccc23)oc1NCc1ccccc1 | -10% | -8% | ? | i | -26% | 12µM*
C#CCOCCOCCOCCNc1nc(N2CCN(C(=O)CCCCCCCCCCNC(=O)[C@H](CCCCN)n3cc(C)nn3)CC2)nc(N2CCN(C(=O)CCCCCCCCCCNC(=O)[C@H](CCCN=C(N)N)n3cc(C[C@@H](C)CC)nn3)CC2)n1 | ? | -101% | ? | ? | ? | ?
O=C(Nc1cc(C(=O)N2CCN(c3ccccc3)CC2)ccc1Cl)c1cccs1 | -4% | 0% | i | i | ? | 8.2µM*
COc1cccc(C(=O)Nc2ccc3c(c2)OC[C@H](C)N(C(=O)C2CCCC2)C[C@@H](C)[C@@H](OC)CN(C)C3=O)c1 | / | / | i | / | / | i
COC(=O)Cc1c(C)c2ccc3c(c2oc1=O)CN(Cc1ccccc1Cl)CO3 | -7% | -18% | i | i | -6% | i
C=C1C=C(C)n2ncc(C(=O)Nc3ccc(NC(C)=O)c(Cl)c3)c2N1 | / | -13% | ? | / | -4% | i
COc1ccc2cc(-c3nc4ccc(C(=O)O)cc4[nH]3)c(=O)oc2c1 | ? | -2% | i | / | -6% | i
CCCSc1nc2c(c(=O)[nH]1)C(c1ccc(F)cc1F)CC(=O)N2 (stereo not given) | -4% | -3% | i | i | 15% | i
